Source: PubChem
Hits are enriched below; roughly 2.8% of the tested compounds scored in any of these assays.
Pol beta inh – qHTS Assay for Inhibitors of DNA Polymerase Beta. Pol beta primer extension/strand displacement, fluorescence kinetic. Potency, µM (top dose mostly 114 µM), most hits filed as inhibitors. 1.3% of 340,000 active
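Enzyme-only controls used 10 nM Pol beta; buffer lacking enzyme served as negative control. Compound preincubated 15 min, then 50 nM substrate added; 0 and 10 min reads at room temperature.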
POLH inh – qHTS for Inhibitors of Polymerase Eta; recombinant Pol eta, fluorescent DNA replication assay; Potency, µM (highest dose often 114 µM), actives largely listed as inhibitors; 1.2% of 390,000 active
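Pol eta at 10 nM preincubated with compounds 15 min at room temperature; reaction started with fluorescent substrate (50 nM final) and read kinetically at 0 and 10 min.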
Pol kappa inh – qHTS for Inhibitors of Polymerase Kappa; purified Pol kappa, fluorescent DNA synthesis assay, 10 min; DNA polymerase kappa (Homo sapiens), Q9UBT6; Potency, µM (titrated, usually from 107 µM), most hits filed as inhibitors; 0.53% of 400,000 active
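Fluorescent qHTS in 1536-well format: enzyme (10 nM) and compound sat 15 min at room temperature before 50 nM substrate (final) was added. Signal taken at 0 and 10 min; no-enzyme buffer wells were negative controls.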
PI5P4Ka inh – qHTS for Inhibitors of phosphatidylinositol 5-phosphate 4-kinase (PI5P4K) | Phosphatidylinositol 5-phosphate 4-kinase type-2 alpha (Homo sapiens), P48426 | PI5P4Kalpha enzyme, ADP-Glo luminescence, 60 min; active compounds read low | max response, % | 1.2% of 330,000 active; active means max response of -50% or lower; inconclusive means between -30% and -50%; inactive means -30% or higher; further: value at the top dose of about 77 µM
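ADP-Glo luminescence end-point read after a 60 min room-temperature kinase reaction of PI5P4Kalpha plus substrate, initiated with ATP at 5 microM final. Buffer: 0.038 M HEPES pH 7.4, EGTA, 0.1% CHAPS, 5% DMSO.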
POLI inh – qHTS for Inhibitors of Polymerase Iota | DNA polymerase iota (Homo sapiens), Q9UNA4 | Pol iota fluorescent replication assay, 10 min | Potency, µM (series often up to 115 µM), actives largely listed as inhibitors | 1% of 390,000 active
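Fluorescent replication assay read twice, at 0 min and 10 min after adding 50 nM (final) substrate. Enzyme (10 nM) and compounds were first incubated 15 min at room temperature; enzyme-free buffer wells were negative controls.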
WRN helicase inh – qHTS for Inhibitors of WRN Helicase; Bifunctional 3'-5' exonuclease/ATP-dependent helicase WRN (Homo sapiens), Q14191; WRN helicase unwinding, fluorescent forked duplex, kinetic; Potency, µM (highest dose often 114 µM), usual class: inhibitors; 0.46% of 360,000 active; further: nearly all actives have a fitted effect of over 55% in size
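Kinetic red-fluorescence monitoring (525/598 nm) tracks WRN helicase activity after 100 nM fluorophore-quencher forked duplex and 2 mM ATP are added to 20 nM enzyme pretreated 15 min at room temperature with compound.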
Of the large screens only hits and unclear results are named; the others gave an inactive call. Unless noted, the call rests on the fitted dose curve; in most records, active means well fitted curve in the direction sought with a large enough effect; inconclusive means small, poorly fitted or top-dose-only effect, or another doubt; inactive means no such curve, though single readings can be large; an effect the other way counts as inactive or inconclusive.

COc1ccc(OCC(=O)Nc2nc3ccc(NC(C)=O)cc3s2)cc1	Pol beta inh 22µM, POLH inh inconclusive
O=[N+]([O-])c1ccccc1S(=O)(=O)Nc1ccc(-c2ccc(N3CCCC3)nn2)cc1	POLH inh 20µM, POLI inh inconclusive (no result: Pol beta inh)
Cc1nnc(C)n1/N=C/c1cc(Br)ccc1O	none
COc1ccc(/C=C2\SC(=O)NC2=S)cc1OC	POLH inh inconclusive, Pol kappa inh inconclusive, PI5P4Ka inh -70, WRN helicase inh inconclusive
Cc1cc(NS(=O)(=O)c2ccc(NC(=O)COc3c(C)ccc(C)c3C)cc2)nc(C)n1	none (no result: PI5P4Ka inh, WRN helicase inh)
COc1ccc(OC)c(CNS(=O)(=O)c2ccc(-c3coc(C)n3)cc2)c1	none (no result: PI5P4Ka inh, WRN helicase inh)
COc1ccc(N(C(=O)c2ccc(C)cc2)S(=O)(=O)c2ccc(Cl)cc2)cc1	Pol beta inh inconclusive (no result: PI5P4Ka inh, WRN helicase inh)
O=C(CSc1nnc(-c2ccccc2Cl)o1)N1CCCc2ccccc21	none (no result: PI5P4Ka inh, WRN helicase inh)
O=C1/C(=C/c2cccs2)SC(=S)N1NS(=O)(=O)c1ccccc1	PI5P4Ka inh -73
O=C(CSc1nn(-c2ccccc2)c(=S)s1)Nc1ncccn1	none
CC(Cc1c[nH]c2ccccc12)C(=O)O (centres undefined)	Pol beta inh 7.08µM, Pol kappa inh inconclusive
O=C(COC(=O)c1ccc([N+](=O)[O-])o1)NCCc1ccccc1	POLH inh 79µM, POLI inh 45µM (no result: Pol beta inh)
O=[N+]([O-])c1ccc(-c2nc(NCc3ccccc3)c3ccccc3n2)cc1	POLH inh 79.4µM
CCOc1cc(/C=C2/C(=N)N3C(=NC2=O)SN=C3S(C)(=O)=O)ccc1OC(=O)c1ccco1	PI5P4Ka inh inconclusive, POLI inh inconclusive
CC(=O)N(c1ccccc1)c1ccccc1[N+](=O)[O-]	none (no result: Pol beta inh, Pol kappa inh, POLI inh)
CC(=O)c1ccc(Cc2cnc(N)s2)cc1	none
C#CCN[C@@H]1CCc2ccccc21	none (no result: Pol beta inh, POLH inh, PI5P4Ka inh, POLI inh, WRN helicase inh)
Cc1cccc(N=C2NC(=O)/C(=C/c3cccn3C)S2)c1C	PI5P4Ka inh -72, POLI inh inconclusive
Cc1ccccc1N1CC(C(=O)Nc2ccc(S(=O)(=O)NCC3CCCO3)cc2)CC1=O (centres undefined)	none
COc1ccccc1C(=O)COC(=O)c1ccc(Cl)nc1	none (no result: Pol beta inh)
COCC(C)n1c(C)cc(C(=O)CSc2nnc(-c3ccco3)o2)c1C (centres undefined)	none (no result: Pol beta inh)
O=c1[nH]c2cc(F)ccc2c2ccc(F)cc12	POLH inh 20µM, POLI inh inconclusive (no result: Pol beta inh)
O=C(O)C1Cc2ccccc2CN1C(=O)COc1ccc(Cl)cc1 (centres undefined)	POLH inh 32µM
COc1cccc(NC(=O)Cn2cc(C(=O)C3CCCCC3)c3ccccc32)c1	none (no result: PI5P4Ka inh, WRN helicase inh)
CC[n+]1ccc(/C=C/c2ccc(N(C)C)cc2)c2ccccc21	Pol beta inh 45µM, POLH inh inconclusive, Pol kappa inh inconclusive, PI5P4Ka inh inconclusive, WRN helicase inh 45µM
COc1cc(OC)c(N(C)C(=O)c2sc3nc4n(c(=O)c3c2C)CCCCC4)cc1Cl	none (no result: PI5P4Ka inh, WRN helicase inh)
O=C1/C(=C/c2ccncc2)CCc2ccccc21	POLH inh 79µM, PI5P4Ka inh inconclusive
Cc1ccc(NC(=O)Nc2cnc3ccccc3c2)cc1	Pol beta inh 20µM
O=C1C(Nc2ccccc2)=C/C(=N/S(=O)(=O)c2cccs2)c2ccccc21	POLH inh inconclusive, POLI inh inconclusive
Cc1cc(/C=C2/SC(=O)N(CC(=O)N3CCOCC3)C2=O)c(C)n1-c1ccccc1F	none
CCN(CC)S(=O)(=O)c1ccc2c(c1)nc(CN(C)C(=O)Nc1ccc(C)c(Cl)c1)n2C	none (no result: PI5P4Ka inh, WRN helicase inh)
Cc1cc(N/N=C/c2ccc(O)cc2)c2cccc(C)c2n1	Pol beta inh 25µM, POLH inh inconclusive, WRN helicase inh 45µM
CCc1ccc(CNC(=O)c2cc3c(s2)-c2ccccc2OC3)cc1	Pol beta inh 50.1µM, Pol kappa inh inconclusive, POLI inh 79.4µM (no result: PI5P4Ka inh, WRN helicase inh)
CC(C)OC(=O)c1cn(-c2ccccc2)nc1-c1ccco1	Pol beta inh 39.8µM, POLH inh inconclusive, Pol kappa inh inconclusive, PI5P4Ka inh inconclusive, POLI inh inconclusive, WRN helicase inh inconclusive
COc1ccc2cc(C(=O)NCc3ccco3)c(=Nc3ccc(C(=O)O)cc3)oc2c1	POLH inh 89.1µM (no result: PI5P4Ka inh)
Cc1nnc(SCc2ccc(CSc3nnc(C)c(=O)[nH]3)cc2)[nH]c1=O	Pol beta inh inconclusive, POLH inh 79.4µM, POLI inh inconclusive
CC(C)C(=O)Nc1ccc2nc(SCC(=O)N3CCc4ccccc43)sc2c1	none (no result: PI5P4Ka inh, WRN helicase inh)
CC1(S(=O)(=O)O)CC(=O)c2ccccc2C1=O (centres undefined)	Pol beta inh inconclusive, POLH inh inconclusive, POLI inh 6.31µM
COC(=O)c1ccc(NC(=O)c2nc(S(=O)(=O)Cc3ccccc3F)ncc2Cl)cc1	POLI inh inconclusive (no result: Pol beta inh, POLH inh, PI5P4Ka inh, WRN helicase inh)
Cc1ccc2ccc3cc(C(=O)Nc4ccc(C)c(F)c4)nc3c2[nH]1	Pol beta inh inconclusive, POLI inh 89µM (no result: PI5P4Ka inh, WRN helicase inh)
COc1ccc(NC(=O)C2CCN(S(=O)(=O)c3ccc4[nH]c(=O)ccc4c3)CC2)c(OC)c1	none (no result: PI5P4Ka inh, WRN helicase inh)
Cc1nc2c(sc3nc4c(cc32)COC(C)(C)C4)c(=O)n1CC(=O)NCc1ccco1	Pol beta inh inconclusive, POLH inh inconclusive, POLI inh inconclusive (no result: PI5P4Ka inh)
O=c1[nH]nc2c3ccccc3occ1-2	none (no result: Pol beta inh, POLH inh, Pol kappa inh, POLI inh)
Fc1ccc(Nc2nc(-c3ccncc3)cs2)cc1	Pol beta inh 10µM
C1=CC2c3ccccc3NC(c3ccncc3)C2C1 (centres undefined)	POLH inh inconclusive, PI5P4Ka inh -57, POLI inh inconclusive
COc1ccccc1NS(=O)(=O)c1cccc(-n2c(O)c(C=Nc3ccccc3C(=O)O)c3ccccc3c2=O)c1	Pol beta inh 56.2µM, POLH inh 20µM, PI5P4Ka inh -68.7, POLI inh inconclusive, WRN helicase inh 50.1µM
O=C(Nc1ccc(-c2nc3ccccc3o2)cc1)c1cc(-n2cnnc2)ccc1Cl	none
Cc1ccccc1C(=O)N1CCC(C(=O)NN2C(=O)NC3(CCC(C)CC3)C2=O)CC1 (centres undefined)	POLI inh inconclusive (no result: Pol beta inh)
Cc1ccc(-c2nc3ncccc3o2)cc1NC(=O)c1ccccc1	POLH inh 56µM
